Measurements: PubChem BioAssay (NCI)
This is part of a sample that, as a whole, favours compounds with a hit. Of some 83,000 tested, about 20% had one in any assay.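 Cell lines were cultured in 96-well plates, exposed to a single compound concentration, and assessed for percent growth 48 hours later.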 A number with no mark means an inactive call. Active and inactive are the calls of the source. Rule for the calls: active = growth percent below 10; inactive = the rest.

Tested on: MALME-3M melanoma
Assay: NCI-60 one-dose screen, 48 h (100 = growth as untreated, 0 = no growth, -100 = all killed)
Conditions: 10 µM unless noted

Row | Structure (SMILES) | growth
1 | Cc1ccc(-c2onc3c(=O)[nH]nc(-c4ccccc4)c23)cc1 | 82.6%
2 | O=C1CSC(=S)N1CCc1ccc(O)cc1 | 85.3%
3 | CNC(=O)c1cc(Oc2ccc(NC(=O)Nc3ccc(Cl)c(OC(F)(F)F)c3)c(F)c2)ccn1 | 1.66% (active)
4 | N#C/C(=C\c1ccc(-c2ccc(Cl)c(Cl)c2)o1)c1nc(-c2ccco2)cs1 | 89.1%
5 | O=S(=O)(Nc1ccc(OC(F)F)cc1)c1ccc(-c2cnc(C3CC3)o2)cc1 | 76.5%
6 | O=C1Nc2cc(-c3ccc(O)cc3)ccc2/C1=C/c1ccc[nH]1 | 15.3%
7 | CON1C(=O)CC[C@]2(C)[C@H]3CC[C@@H]4C([C@@]5(C)CCC(=O)O5)CC[C@@]4(C)[C@]3(C)CC[C@H]2C1(C)C (stereo not given in full) | 105%
8 | Cn1cc(C(=O)c2nc(-c3c[nH]c4ccc(Br)cc34)no2)c2cc(F)ccc21 | 96.1%
9 | COc1ccc(-n2nc(C)c3c(Nc4ccc(NC(=O)Nc5cccc(C(F)(F)F)c5)cc4)ncnc32)cc1 | -10.9% (active)
10 | CC(C)C1=C[C@@]23CC[C@@H]4[C@](C)(CCC[C@@]4(C)C(=O)N4CCCNCC4)[C@H]2C[C@@H]1[C@H]1C(=O)CCC(=O)[C@H]13 | 99.9%
11 | C#CCOc1ccc2ncnc(N3CCC(NC(=O)CCl)CC3)c2c1 | 83.9% [8.25 µM]
12 | Cc1ccc(NC(=O)/C=C/c2ccccc2)c(C(N)=O)c1 | 96.6%
13 | COc1ccc(/C=C\c2cc(OC)c(OC)c(OC)c2)cc1OC(=O)c1cccc(Cn2cc(CCOC(=O)[C@H](N)Cc3cn(C)c4ccccc34)nn2)c1 | 65.4%
14 | O=C1c2ccccc2C(=O)c2c1ccc1[nH]c(-c3cccs3)nc21 | 81.9%
15 | CN1CCN(Cc2ccc(NC(=O)c3cncc(C#Cc4cncn5ccnc45)c3)cc2C(F)(F)F)CC1 | 2.25% (active)
16 | CC(C)(C)c1cc(/C=N\NC(=O)/C=C/C=C/c2ccc3c(c2)OCO3)c(O)c(C(C)(C)C)c1 | 71.3%
17 | CCCc1cc(=O)n2c(C(=O)Nc3ccc(F)cc3)c(C(=O)Nc3ccc(F)cc3)sc2n1 | 38.5% [30 µM]
18 | O=C(O)COc1ccc(Cl)cc1C1CCCCC1 | 104%

Row | Structure (SMILES) | growth
19 | NC(=O)c1cc(Br)ccc1NC(=O)/C=C/c1ccccc1 | 96.5%
20 | Cc1nn(-c2ccc(F)cc2)c2ncnc(Oc3ccc(NC(=O)Nc4ccc(Cl)c(C(F)(F)F)c4)cc3)c12 | 100%
21 | CSc1nc(-c2cccc(NC(=O)CCl)c2)c(C#N)c(=O)n1C | -72.6% (active)
22 | CCCCN(CCCC)CCCn1c(-c2ccccc2)ccc1-c1ccccc1 | 86.2%
23 | Cc1c(/C=C/[N+](=O)[O-])ccc2c1[nH]c1ccccc12 | 135%
24 | c1ccc(Cn2cc(-c3nc4ccccc4s3)c3cccnc32)cc1 | 95%
25 | O=C(N/N=C/c1c[nH]c2ccccc12)c1cc(-c2ccccc2)on1 | 94.8%
26 | CCCn1c(=O)[nH]c(N)c([C@H]2c3ccccc3Oc3[nH]c(=O)n(CCC)c(=O)c32)c1=O | 78.4%
27 | CC(=O)O[C@H]1[C@@H]2OC(=O)C(CSc3ccccc3)[C@@H]2C[C@H]2O[C@]2(C)CC/C=C(\C)CCC[C@@H]1C (stereo not given in full) | 87.2%
28 | O=C1Nc2ccc(Br)cc2C12Oc1ccccc1C1CC(c3ccc(F)cc3)=NN12 (stereo not given) | 103%
29 | C=C1c2nc3ccccc3n2C=C(c2cccc(Cl)c2)N1Cc1ccc(OC)cc1 | 76.8%
30 | C#CC(F)(F)[C@]1(O)CC[C@H]2[C@@H]3CCC4=CC(=O)CCC4=C3[C@@H](c3ccc(C(C)=O)cc3)C[C@@]21C | -63.4% (active)
31 | CC(=O)O[C@H]1CC[C@]2(C)[C@H]3CC=C4[C@@H]5CC(C)(C)CC[C@]5(C(=O)NCCNCCNCCN)CC[C@@]4(C)[C@]3(C)CC[C@H]2C1(C)C | 73.5%
32 | COc1ccc(-c2cc(NC(=O)Nc3ccc4ncsc4c3)no2)cc1 | 112%
33 | CCN(CC)c1ccc(-c2cc(-c3cc(OC)c(OC)c(OC)c3)nc(N3CCOCC3)c2C#N)cc1 | -12.6% (active)
34 | CC1=CC(=NN=c2cc(C)n([O-])c(C)c2)C=C(C)[N+]1=O | 106%
35 | Cc1ccc2oc(=O)cc(C3c4ccc([nH]4)C(c4cc(=O)oc5ccc(C)cc45)c4ccc([nH]4)C(c4cc(=O)oc5ccc(C)cc45)c4ccc([nH]4)C(c4cc(=O)oc5ccc(C)cc45)c4ccc3[nH]4)c2c1 (stereo not given) | -35.1% (active)
